Measurements: the supplement of paper PMC10849652
Of roughly 8,800 targets only a part is listed; those with a hit were picked by preference. About 0.5% of all pairs of compound and target were hits. A number with no mark means an inactive call.

Experiments:
Assay in all cases: log2 fold change, soluble protein after heating vs DMSO (PISA); higher = thermal stabilisation; K562 lysate, 10 uM; active = over 0.2 and 3.5 SD of the protein, either way, in both replicates (recomputed)
vemurafenib = compound: CCCS(=O)(=O)Nc1ccc(F)c(C(=O)c2c[nH]c3ncc(-c4ccc(Cl)cc4)cc23)c1F [vemurafenib]
Summary of the method: (§1)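 Quantification was by TMTpro 16plex LC-MS/MS with equalised channel sums, applied to the supernatant after 21,000xg for 90 min. Samples were crude K562 extract at 1 mg/mL protein in PBS pH 7.4 with 1 mM MgCl2, treated with 10 μM compound for 30 min, heated for 3 min across 48°C-58°C, pooled and brought to 0.5% NP-40 at 4°C. Values are log-two fold changes in thermal stability relative to solvent controls, from duplicates.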

[1] = compound: CCCS(=O)(=O)Nc1ccc(F)c(C(=O)c2c[nH]c3ncc(Cl)cc23)c1F
Summary of the method: as §1

barasertib = compound: CCN(CCCOc1ccc2c(Nc3cc(CC(=O)Nc4cccc(F)c4)[nH]n3)ncnc2c1)CCOP(=O)(O)O [barasertib]
Summary of the method: as §1

[2] = compound: CC[C@@H]1C(=O)N(C)c2cnc(Nc3ccc(C(=O)NC4CCN(C)CC4)cc3OC)nc2N1C1CCCC1
Summary of the method: as §1

volasertib = compound: CC[C@@H]1C(=O)N(C)c2cnc(Nc3ccc(C(=O)N[C@H]4CC[C@H](N5CCN(CC6CC6)CC5)CC4)cc3OC)nc2N1C(C)C [volasertib]
Summary of the method: as §1

[3] = compound: CCn1c(C(=O)N(C2CC2)C2CC2)cc2c3c(ncn3C)c(Nc3cc(C)n(C)n3)nc21
Summary of the method: as §1

[4] = compound: CCn1cc(-c2ccnc3[nH]c(-c4cccc(CN(C)C)c4)cc23)c(-c2ccc(NC(=O)N(C)C)cc2)n1
Summary of the method: as §1

[5] = compound: CN1CCC(CNc2ccc3ncc(-c4cccc(OC(F)(F)F)c4)n3n2)CC1
Summary of the method: as §1

saracatinib = compound: CN1CCN(CCOc2cc(OC3CCOCC3)c3c(Nc4c(Cl)ccc5c4OCO5)ncnc3c2)CC1 [saracatinib]
Summary of the method: as §1

sotrastaurin = compound: CN1CCN(c2nc(C3=C(c4c[nH]c5ccccc45)C(=O)NC3=O)c3ccccc3n2)CC1 [sotrastaurin]
Summary of the method: as §1

Sequence of UniProt Q9H3P2 (Q9H3P2 whole entry, looked up): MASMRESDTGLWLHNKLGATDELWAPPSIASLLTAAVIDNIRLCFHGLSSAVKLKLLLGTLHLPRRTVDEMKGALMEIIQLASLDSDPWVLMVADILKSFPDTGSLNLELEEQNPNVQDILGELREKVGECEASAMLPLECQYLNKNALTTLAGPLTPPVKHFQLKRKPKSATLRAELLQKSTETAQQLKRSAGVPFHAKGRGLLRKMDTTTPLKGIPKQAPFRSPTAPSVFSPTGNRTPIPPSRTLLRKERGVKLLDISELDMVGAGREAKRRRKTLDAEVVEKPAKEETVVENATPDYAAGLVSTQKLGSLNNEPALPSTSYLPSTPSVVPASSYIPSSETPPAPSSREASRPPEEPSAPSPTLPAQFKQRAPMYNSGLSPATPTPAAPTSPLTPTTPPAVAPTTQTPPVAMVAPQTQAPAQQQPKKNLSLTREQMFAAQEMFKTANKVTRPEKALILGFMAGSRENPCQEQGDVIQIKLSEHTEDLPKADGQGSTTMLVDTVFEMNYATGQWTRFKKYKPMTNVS
Sequence of UniProt Q9UBD5 (Q9UBD5 whole entry, looked up): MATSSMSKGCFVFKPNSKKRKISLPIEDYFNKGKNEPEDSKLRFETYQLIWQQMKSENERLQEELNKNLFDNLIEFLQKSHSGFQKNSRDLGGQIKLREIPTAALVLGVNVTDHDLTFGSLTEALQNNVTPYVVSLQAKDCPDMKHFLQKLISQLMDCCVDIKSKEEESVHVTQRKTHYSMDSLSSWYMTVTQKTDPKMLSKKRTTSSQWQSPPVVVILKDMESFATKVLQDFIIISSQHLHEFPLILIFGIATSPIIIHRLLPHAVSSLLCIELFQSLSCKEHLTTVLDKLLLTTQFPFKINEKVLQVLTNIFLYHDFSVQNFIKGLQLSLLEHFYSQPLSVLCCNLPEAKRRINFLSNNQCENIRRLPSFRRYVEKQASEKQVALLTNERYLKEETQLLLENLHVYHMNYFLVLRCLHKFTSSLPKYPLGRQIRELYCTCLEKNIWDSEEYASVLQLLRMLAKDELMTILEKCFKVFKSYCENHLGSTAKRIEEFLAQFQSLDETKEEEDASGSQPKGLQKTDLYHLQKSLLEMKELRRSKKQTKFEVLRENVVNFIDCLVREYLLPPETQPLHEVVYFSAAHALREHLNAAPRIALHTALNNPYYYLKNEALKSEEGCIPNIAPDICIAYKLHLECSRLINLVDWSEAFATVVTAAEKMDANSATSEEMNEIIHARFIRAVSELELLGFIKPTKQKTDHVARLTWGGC
Sequence of UniProt Q9BZ23 (Q9BZ23 whole entry, looked up): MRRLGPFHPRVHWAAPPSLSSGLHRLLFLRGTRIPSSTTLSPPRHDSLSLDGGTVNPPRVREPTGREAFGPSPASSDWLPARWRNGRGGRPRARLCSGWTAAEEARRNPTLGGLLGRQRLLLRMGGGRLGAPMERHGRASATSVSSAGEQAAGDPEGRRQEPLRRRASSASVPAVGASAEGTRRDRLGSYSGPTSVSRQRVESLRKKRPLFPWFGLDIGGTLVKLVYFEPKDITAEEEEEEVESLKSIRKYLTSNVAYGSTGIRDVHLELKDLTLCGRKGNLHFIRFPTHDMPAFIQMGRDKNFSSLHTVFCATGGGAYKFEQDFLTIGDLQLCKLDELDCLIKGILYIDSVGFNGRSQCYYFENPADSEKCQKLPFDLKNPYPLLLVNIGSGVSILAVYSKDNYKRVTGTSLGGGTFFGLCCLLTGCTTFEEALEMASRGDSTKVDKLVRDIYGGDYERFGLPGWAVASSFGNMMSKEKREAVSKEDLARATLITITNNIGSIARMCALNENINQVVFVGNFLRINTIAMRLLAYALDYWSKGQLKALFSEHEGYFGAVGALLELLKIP
Sequence of UniProt O95644 (O95644 whole entry, looked up): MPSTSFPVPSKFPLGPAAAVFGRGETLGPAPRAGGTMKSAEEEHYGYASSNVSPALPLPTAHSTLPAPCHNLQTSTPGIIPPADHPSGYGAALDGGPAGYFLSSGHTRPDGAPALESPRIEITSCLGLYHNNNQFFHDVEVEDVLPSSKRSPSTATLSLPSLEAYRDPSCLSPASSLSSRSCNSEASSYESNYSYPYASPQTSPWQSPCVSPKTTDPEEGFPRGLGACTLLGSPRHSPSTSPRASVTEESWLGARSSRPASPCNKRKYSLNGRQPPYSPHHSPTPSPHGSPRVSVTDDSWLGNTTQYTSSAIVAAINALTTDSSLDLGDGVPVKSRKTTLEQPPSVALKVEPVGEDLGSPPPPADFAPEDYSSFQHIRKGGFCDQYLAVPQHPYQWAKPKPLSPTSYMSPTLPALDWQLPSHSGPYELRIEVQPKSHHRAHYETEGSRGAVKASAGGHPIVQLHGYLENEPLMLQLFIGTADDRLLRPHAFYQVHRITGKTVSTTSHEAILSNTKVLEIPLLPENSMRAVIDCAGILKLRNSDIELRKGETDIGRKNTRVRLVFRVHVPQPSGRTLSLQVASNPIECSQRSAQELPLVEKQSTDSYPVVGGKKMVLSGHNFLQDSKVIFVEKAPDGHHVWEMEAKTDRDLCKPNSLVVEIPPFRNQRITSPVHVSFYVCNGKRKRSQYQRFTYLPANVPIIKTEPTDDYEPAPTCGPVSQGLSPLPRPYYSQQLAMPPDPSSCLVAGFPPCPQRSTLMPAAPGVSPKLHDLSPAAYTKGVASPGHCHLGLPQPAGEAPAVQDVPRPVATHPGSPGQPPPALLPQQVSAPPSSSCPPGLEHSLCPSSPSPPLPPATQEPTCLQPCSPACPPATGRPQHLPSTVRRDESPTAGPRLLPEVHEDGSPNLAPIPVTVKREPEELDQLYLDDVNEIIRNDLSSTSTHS
Sequence of UniProt Q9H857 (Q9H857 whole entry, looked up): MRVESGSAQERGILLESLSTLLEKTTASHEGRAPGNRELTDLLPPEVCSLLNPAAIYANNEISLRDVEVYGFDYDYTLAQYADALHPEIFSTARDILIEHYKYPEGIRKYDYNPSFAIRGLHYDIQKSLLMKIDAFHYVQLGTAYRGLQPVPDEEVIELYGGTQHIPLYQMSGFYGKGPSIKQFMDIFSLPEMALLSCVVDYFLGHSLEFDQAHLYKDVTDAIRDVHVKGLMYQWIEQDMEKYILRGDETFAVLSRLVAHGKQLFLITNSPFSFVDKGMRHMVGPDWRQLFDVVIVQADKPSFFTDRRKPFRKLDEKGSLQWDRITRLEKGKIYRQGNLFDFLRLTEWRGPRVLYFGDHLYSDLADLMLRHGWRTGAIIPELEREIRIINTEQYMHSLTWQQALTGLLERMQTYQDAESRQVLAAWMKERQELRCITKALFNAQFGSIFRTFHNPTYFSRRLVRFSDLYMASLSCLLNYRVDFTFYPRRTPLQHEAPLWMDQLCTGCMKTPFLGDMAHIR
Sequence of UniProt Q9BYG3 (Q9BYG3 whole entry, looked up): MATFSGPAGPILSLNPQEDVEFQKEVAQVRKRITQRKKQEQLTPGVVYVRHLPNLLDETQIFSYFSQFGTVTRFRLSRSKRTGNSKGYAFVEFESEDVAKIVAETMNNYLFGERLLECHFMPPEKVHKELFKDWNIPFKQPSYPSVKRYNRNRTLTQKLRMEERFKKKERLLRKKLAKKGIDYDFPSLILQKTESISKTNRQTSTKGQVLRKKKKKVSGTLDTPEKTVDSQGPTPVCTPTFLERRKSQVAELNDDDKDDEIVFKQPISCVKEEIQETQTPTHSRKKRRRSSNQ
Sequence of UniProt O00159 (O00159 whole entry, looked up): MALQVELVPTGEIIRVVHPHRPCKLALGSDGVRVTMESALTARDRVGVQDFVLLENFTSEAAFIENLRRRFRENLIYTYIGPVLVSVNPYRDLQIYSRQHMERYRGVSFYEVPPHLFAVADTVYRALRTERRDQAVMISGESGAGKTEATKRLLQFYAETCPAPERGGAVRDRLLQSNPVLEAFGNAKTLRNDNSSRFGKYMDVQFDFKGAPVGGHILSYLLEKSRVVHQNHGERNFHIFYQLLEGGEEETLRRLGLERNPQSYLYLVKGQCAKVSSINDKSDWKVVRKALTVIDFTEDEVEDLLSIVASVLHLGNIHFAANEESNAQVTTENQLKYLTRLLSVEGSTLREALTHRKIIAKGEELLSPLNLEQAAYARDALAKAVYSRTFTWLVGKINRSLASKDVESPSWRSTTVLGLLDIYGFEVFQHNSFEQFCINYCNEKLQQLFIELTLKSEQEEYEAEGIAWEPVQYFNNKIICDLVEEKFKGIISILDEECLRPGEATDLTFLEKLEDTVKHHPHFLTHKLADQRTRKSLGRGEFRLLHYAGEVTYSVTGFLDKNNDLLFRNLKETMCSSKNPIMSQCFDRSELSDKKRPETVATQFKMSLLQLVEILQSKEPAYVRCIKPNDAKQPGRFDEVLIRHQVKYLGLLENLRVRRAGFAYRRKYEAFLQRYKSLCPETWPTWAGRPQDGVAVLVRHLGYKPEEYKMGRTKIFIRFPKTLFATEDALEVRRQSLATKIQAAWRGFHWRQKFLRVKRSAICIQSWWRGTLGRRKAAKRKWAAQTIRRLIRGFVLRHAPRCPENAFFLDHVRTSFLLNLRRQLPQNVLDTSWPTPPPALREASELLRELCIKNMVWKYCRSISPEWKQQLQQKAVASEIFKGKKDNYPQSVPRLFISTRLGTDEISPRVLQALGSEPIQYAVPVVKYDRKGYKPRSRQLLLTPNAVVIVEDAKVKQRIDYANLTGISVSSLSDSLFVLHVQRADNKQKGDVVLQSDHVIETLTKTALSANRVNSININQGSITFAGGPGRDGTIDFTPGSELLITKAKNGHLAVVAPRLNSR
Sequence of UniProt Q9NZJ9 (Q9NZJ9 whole entry, looked up): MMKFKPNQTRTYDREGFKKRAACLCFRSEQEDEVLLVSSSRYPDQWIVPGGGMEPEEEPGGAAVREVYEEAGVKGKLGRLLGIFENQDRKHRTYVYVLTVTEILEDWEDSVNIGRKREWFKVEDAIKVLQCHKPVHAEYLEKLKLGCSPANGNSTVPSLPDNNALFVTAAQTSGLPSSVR
Sequence of UniProt O75607 (O75607 whole entry, looked up): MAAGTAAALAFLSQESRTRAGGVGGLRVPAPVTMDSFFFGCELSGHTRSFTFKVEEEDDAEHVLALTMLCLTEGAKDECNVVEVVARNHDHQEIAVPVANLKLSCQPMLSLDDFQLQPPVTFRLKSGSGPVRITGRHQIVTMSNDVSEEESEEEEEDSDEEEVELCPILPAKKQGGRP

Target	log2 fold change (vemurafenib)	log2 fold change [1]	log2 fold change (barasertib)	log2 fold change [2]	log2 fold change (volasertib)	log2 fold change [3]	log2 fold change [4]	log2 fold change [5]	log2 fold change (saracatinib)	log2 fold change (sotrastaurin)
NT5DC2 isoform 2 (UniProt Q9H857)	0	0.069	0.001	0.011	-0.028	-0.01	0.034	0.03	-0.017	0.117
MTMR6 (UniProt Q9Y217)	0.038	0.012	0.018	0.006	-0.024	-0.055	0.217	-0.08	0.024	0.087
PANK2 (UniProt Q9BZ23)	0.093	-0.036	-0.047	0.011	-0.086	0.002	-0.167	-0.057	0.068	0.027
MRPL53 (UniProt Q96EL3)	-0.006	-0.01	0.032	0.069	0.057	-0.017	0.013	-0.019	-0.003	-0.021
NONO (UniProt Q15233)	-0.005	0.018	-0.006	-0.032	-0.049	0	0.076	-0.043	0.004	-0.015
ORC3 isoform 2 (UniProt Q9UBD5)	0.016	-0.008	0.022	-0.036	-0.059	-0.006	-0.063	-0.018	-0.001	0.027
NUDT4 (UniProt Q9NZJ9)	-0.24	0.04	-0.032	-0.078	-0.054	0.082	0.23	0.005	-0.03	0.005
NEK9 (UniProt Q8TD19)	-0.001	0.054	-0.008	0.004	-0.01	0.004	-0.046	0.048	0.035	-0.016
OTC (UniProt P00480)	0.072	-0.063	0.063	-0.246	0.018	-0.035	-1.43	0.371	0.012	0.282
NEBL (UniProt O76041)	0.034	-0.027	0.066	0.039	0.014	-0.014	0.29 (active)	-0.002	-0.035	0.085
NR2C2 isoform 2 (UniProt P49116)	-0.087	0.049	0.017	-0.091	-0.001	0.003	0.075	-0.074	-0.058	0.002
NIFK (UniProt Q9BYG3)	0.015	0.036	0.033	0.006	-0.027	0.009	0.093	-0.045	0.005	-0.018
NCAPG (UniProt Q9BPX3)	-0.013	0.021	0.018	-0.057	-0.023	0.015	-0.05	-0.024	0.001	-0.011
MYO1C (UniProt O00159)	-0.016	0.039	-0.012	-0.042	-0.046	0.101	-0.025	-0.018	-0.019	0.028
OSBP2 (UniProt Q969R2)	-0.056	-0.014	-0.055	0.062	-0.077	-0.001	-0.881 (active)	0.279	0.068	0.104
NELFA (UniProt Q9H3P2)	0.015	0.02	-0.005	-0.016	-0.083	0.007	0.037	-0.037	-0.013	0.029
NOSIP (UniProt Q9Y314)	-0.008	0.034	0.012	0.017	-0.035	-0.005	-0.013	0.016	0.008	-0.014
MVB12A (UniProt Q96EY5)	-0.017	0.005	-0.04	0.094	-0.001	0.03	0.009	-0.001	0.015	0.01
NUP160 (UniProt Q12769)	-0.039	0.02	0.052	-0.106	-0.105	0.043	0.057	-0.058	0.043	-0.01
MTCH2 (UniProt Q9Y6C9)	0.013	0.008	-0.02	0.021	0.05	-0.012	-0.155	0.014	-0.011	0.022
NPM3 (UniProt O75607)	0.052	0.03	-0.065	0.058	-0.015	-0.007	-0.376 (active)	0.158	-0.023	0.025
NBN (UniProt O60934)	0.011	0.011	0.037	-0.028	-0.019	-0.003	0.043	-0.058	0.025	0.001
NDUFAF5 (UniProt Q5TEU4)	-0.015	0.007	-0.032	0.127	0.04	-0.103	-0.052	0.035	0.179	0
MT-CYB (UniProt P00156)	0.004	-0.03	-0.054	0	0.056	-0.097	-0.993 (active)	0.521 (active)	0.047	0.027
MYD88 isoform 6 (UniProt Q99836)	-0.031	0.01	-0.002	-0.042	-0.075	0.022	-0.009	-0.013	0.009	0.05
MTOR (UniProt P42345)	0.026	0.015	0.052	-0.045	-0.044	-0.006	-0.04	-0.031	0.005	0.03
NFATC1 (UniProt O95644)	0.004	0.058	-0.015	0.001	0	0.007	-0.118	0.064	0.042	0
